What all share (test): pooled miR-30 sensor sort-seq; sequence = guide strand
What all share (conditions): shRNA

The target in assay [1] is MYCL1.
Assay [2] deals with MYCBPAP.
Assay [3] addresses MYL4.
The target of assay [4] is MYH14.
The target in assay [5] is MYO1D.
Assay [6] has as its target MYO1A.
Assay [7] addresses MYO1F.
In assay [8] the target is MYNN.
For assay [9], the target named is MYST4.
For assay [10], the target named is NCSTN.
Assay [11] has as its target NLRP3.
In assay [12] the target is NMRAL1.
The target in assay [13] is NOXA1.
Assay [14] deals with NOTCH4.
Assay [15] concerns the target NOX3.
For assay [16], the target named is NPBWR1.
Further: reference of the scale not given here.

TTAGGATCACTACTTTGGGGGC: the sensor-assay potency score (higher = more potent) in assay [1] was -0.971.
For the sequence TTTTGTCTTGGTCATGACCAGA, in assay [2], the sensor-assay potency score (higher = more potent) was -1.08.
Still for that read-out and setting: the value for TTTCTTGTCTTCTTTGTCTTTG was -0.276.
For TTCTTCCAGATGTCCTCGCTGG, in assay [1], the sensor-assay potency score (higher = more potent) was -0.137.
For the sequence AAGTCTATCTTTACACTCTTGG, the sensor-assay potency score (higher = more potent) in assay [3] is -0.446.
TTGAGGCGCAGAACCAGCCAGC displayed a sensor-assay potency score (higher = more potent) in assay [4] of -0.999.
With TCTCCTTGTAGGACATTGCTAA, in assay [2], the sensor-assay potency score (higher = more potent) is -0.62.
TGTCAGGATCTCGTATCGCTGC came in with a sensor-assay potency score (higher = more potent) in assay [4] of -0.48.
TCTGGTCTCTTGCTCTAGCTGC: the sensor-assay potency score (higher = more potent) in [4] was -0.396.
Sequence TCTATCTTTACACTCTTGGGGT came in with a sensor-assay potency score (higher = more potent) in [3] of 0.0138.
In the case of TTGGTGTTTTCCGTCTTCCCAG, in [4], the sensor-assay potency score (higher = more potent) is -1.05.
Turning to TTTCTCTGTAGCCATCCTCTTC, the sensor-assay potency score (higher = more potent) in [1] was -0.97.
As for TTCTTTTCTGCAACTGCTGCTG, in assay [1], the sensor-assay potency score (higher = more potent) was -0.121.
In the case of TTGTAGTCGACCTTGCCCGCGT, in assay [4], the sensor-assay potency score (higher = more potent) is -0.308.
For the sequence TGCAATTCTCTTAAAATCCTGG, in [2], the sensor-assay potency score (higher = more potent) is -0.695.
In assay [4], TTCACCTTGGTAAACAGCCGCC registered a sensor-assay potency score (higher = more potent) of -0.755.
Take TAGGTGATCTTCATCTCTCCAG: in assay [3], the sensor-assay potency score (higher = more potent) was -0.392.
As to ATCAATTTCTTCATTCTCCGAG, the sensor-assay potency score (higher = more potent) in assay [1] was found to be 0.219.
Consider TTTATTAACAGGGAGGGCCTGT, for which the sensor-assay potency score (higher = more potent) in assay [3] was -0.299.
Sequence TCATCTGCCATCTCATCCCGGT showed a sensor-assay potency score (higher = more potent) in [4] of -0.0949.
The same measure, in the same setting: the value for TTTCCGTCTTCCCAGCTCCAGA was -1.5.
AATTCTTTTCTGCAACTGCTGC: the sensor-assay potency score (higher = more potent) in assay [1] is -0.74.
In assay [1], TTGCTTAGGATCACTACTTTGG yielded a sensor-assay potency score (higher = more potent) of -0.448.
The sequence TAGTGGAGAACACTGAAGTCGG displayed a sensor-assay potency score (higher = more potent) in assay [4] of -0.73.
The same measure, in the same setting: in the case of TTGTCATTCTTCACTGTCTTGG it was -0.287.
TAGATGTTCAACAACTTGTAAG came in with a sensor-assay potency score (higher = more potent) in assay [5] of -1.57.
For TTTTTGTAGCGTAGCTTGCTGT, the sensor-assay potency score (higher = more potent) in assay [6] is -0.784.
As for TCATTTTGCATGACCACGCGGG, the sensor-assay potency score (higher = more potent) in [7] was -0.396.
Regarding TATCTTTACACTCTTGGGGTCA, the sensor-assay potency score (higher = more potent) in assay [3] was -0.527.
In turn, TTTGAGATAGTCAGCAGCCTGA registered a sensor-assay potency score (higher = more potent) in assay [8] of -0.243.
With TTAGTTTCTTGACAGCCTCTTT, the sensor-assay potency score (higher = more potent) in assay [5] is -0.583.
Same read-out and setting: the value for TTGTTCTTGCTTCAGAACCAGC was -1.43; that for TTGTTCTGAACCTCCTTGGAGT was -0.407.
Take TTTGAGATGACTTTTTCGCTAA: the sensor-assay potency score (higher = more potent) in assay [8] was -0.185.
Still for that read-out and setting: in the case of TAAATTTTTAATATCTGTGTAA it was -0.492.
TTGATTCGATTCACTATCCAGT showed a sensor-assay potency score (higher = more potent) in assay [6] of -0.284.
Regarding TTGTCGAATCTCCTCCTCCGAG, the sensor-assay potency score (higher = more potent) in [6] was -0.993.
For the sequence TTTCTGAAATCCATCAGCCTTC, the sensor-assay potency score (higher = more potent) in [8] is -0.541.
In assay [5], TAGTAGAGAGCAATTCTGCTAT returned a sensor-assay potency score (higher = more potent) of 0.00249.
TCTTGACATTCATCTCTTCAGG had a sensor-assay potency score (higher = more potent) in assay [3] of -0.927.
In the case of TTCAAAACTGTTGTTGTCGAAG, the sensor-assay potency score (higher = more potent) in assay [5] is -0.485.
Still for that read-out and setting: in the case of TATAGTTGTAGGATGAAAGGGA it was 0.615.
On to TAAATCTTCTGTATGAGTGTGG, for which the sensor-assay potency score (higher = more potent) in [6] turned out to be 0.504.
Regarding TTCCTCTTGCTCTTCTTTCAGG, the sensor-assay potency score (higher = more potent) in [6] was -0.825.
The same measure, in the same setting: the value for TAAGACATCACCAGCTTGCTGG was -0.216.
On to TTCTTGACAAAGACCTTGGTGC, for which, in assay [7], the sensor-assay potency score (higher = more potent) worked out at 0.169.
The sequence TAGCACTTGTCGAATCTCCTCC gave a sensor-assay potency score (higher = more potent) in [6] of 0.419.
Regarding TTCAAGAAACATTTCATCGGTG, the sensor-assay potency score (higher = more potent) in [5] came out at 0.501.
Still for that read-out and setting: the value for TTTCTCAACCATATCTGTCTTA was 0.187.
As for TTGACCTCAACAATGTATCTGA, the sensor-assay potency score (higher = more potent) in assay [8] is 0.54.
TTGTCTAAGACGTTTGTGGATG registered a sensor-assay potency score (higher = more potent) in assay [6] of -0.839.
Turning to TCGATTATTATAATCTCGCAGA, the sensor-assay potency score (higher = more potent) in assay [8] is -0.633.
In assay [8], TTATGTATTCTCATGTGCCTTC returned a sensor-assay potency score (higher = more potent) of 0.676.
The same measure, in the same setting: the value for TAACAGTGTGCACAATATCTTG was -1.2.
TAGTCCACCTTTGTCCACGGTA had a sensor-assay potency score (higher = more potent) in assay [6] of -0.661.
Sequence TTATTTGTGCAACTTGTTCTAC had a sensor-assay potency score (higher = more potent) in assay [8] of 0.0284.
Consider TAGCACTCAGAGTCTCACCAAA, for which the sensor-assay potency score (higher = more potent) in [7] was -0.917.
Sequence TTTTTCTTCACCATGATGCATG gave a sensor-assay potency score (higher = more potent) in [8] of -0.931.
In the case of TTGAGCACAGGATTTGAACTGT, the sensor-assay potency score (higher = more potent) in [5] was found to be 0.338.
TTGAGATTGCTAGAAGTCGCAA: the sensor-assay potency score (higher = more potent) in [8] is -0.134.
For the sequence TTGAGCTGCTTCACTAATCGGG, the sensor-assay potency score (higher = more potent) in assay [6] was determined as 0.105.
For TCGGCAGTGAAGTCTATCTTTA, the sensor-assay potency score (higher = more potent) in [3] was -1.13.
The sequence TTAAGTAAGATGATCCTTGGAG had a sensor-assay potency score (higher = more potent) in assay [5] of 0.286.
TGCTTCTGTAGATCGCACCAAA: the sensor-assay potency score (higher = more potent) in assay [8] was -1.32.
The sequence TTCTCCTTGAACCTCACTGAGA showed a sensor-assay potency score (higher = more potent) in [6] of -1.61.
In assay [9], TTCAGTAACGACATCCTTGTTT came in with a sensor-assay potency score (higher = more potent) of -0.1.
Still for that read-out and setting: the value for TATTTCAGTATCATCATCCTGA was 0.932.
In [10], AAGACAAACATGACATTGCGGG showed a sensor-assay potency score (higher = more potent) of -0.588.
The same measure, in the same setting: the value for TGAGTCAACATTCTCTAACTGC was 0.0625.
In assay [11], TTCTCATAAAGGTCTCTCCTGT registered a sensor-assay potency score (higher = more potent) of -0.131.
Still for that read-out and setting: in the case of TAGATCCACATGGTCTGCCTTC it was -0.905.
In the case of TAGTCCTCAGGAGTCATCTTGG, the sensor-assay potency score (higher = more potent) in assay [12] is -0.467.
In assay [12], TACTTCTGCACCTTGCAGCCTC yielded a sensor-assay potency score (higher = more potent) of -0.418.
TGGTAGGCAGTCGACGTGCAGC showed a sensor-assay potency score (higher = more potent) in assay [13] of -1.86.
On the same count and under the same terms, in the case of ACATTGTGTAGCACCTCCCAGG it was -1.3; in that of TAACTGAGTTGCCCAAGCTGGG, -1.24.
In the case of TTGGGACTGACAAGCATCGAGT, the sensor-assay potency score (higher = more potent) in assay [14] is -0.743.
For the sequence TTGGGGAAGATGCCGATGCGGC, the sensor-assay potency score (higher = more potent) in assay [13] is -1.12.
Still for that read-out and setting: in the case of TTGTGTAGCACCTCCCAGGCTT it was -0.348; in that of TCCTGGTAGGCAGTCGACGTGC, -1.54.
In [15], TTGAACCCAAAATAACTCGTGT had a sensor-assay potency score (higher = more potent) of -0.176.
Take TTGTACTGGTCGATAGCCACGA: in assay [16], the sensor-assay potency score (higher = more potent) is -0.0597.
Still for that read-out and setting: in the case of TTGGAGCAGCTCAGCGCCGGGT it was -1.46.
On to TTAGGGACCTGGCATCATGGTT, for which the sensor-assay potency score (higher = more potent) in [13] was -1.05.

These data come from the OligoGym collection.
